In all, about 63,000 compounds went through this assay and about 1,100 (1.7%) were called active. The sample as a whole holds a higher share of actives than the screen did. Potency and affinity values are given separately. A number with no mark means an inactive call.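 Rule for the calls: active = compounds whose percent cytotoxicity in the single-dose primary screen, scaled between solvent and toxic-drug controls, exceeds 50; inactive = the rest.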
Assay: viability loss of HPDE-C7K cells – cell-based, fluorescence, HTS, primary screen (AID 431);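 note: 0% = DMSO solvent wells and 100% = doxorubicin-treated wells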
Conditions: HPDE-C7K KRASV12 cells, Alamar Blue viability, 48 h; at 10 µM; active compounds read high

Row | Compound | cytotoxicity
1 | Cc1ccc(SCc2[nH]nc3c2C(c2ccc(C)o2)C(C#N)=C(N)O3)cc1 (stereo unspecified) | 10.8%
2 | CCN1CCN(c2ncc(C(=O)Nc3cc(Cl)ccc3OC)c3ccccc23)CC1 | 75.3% (active)
3 | CCC(NC(C)C)C(O)c1ccc(O)c(O)c1 (stereo unspecified) | 2.8%
4 | CCOc1ccc(-c2nnc(-c3ccco3)o2)cc1OCC | 1.7%
5 | CCCCN(CC)C(=O)c1ccc(Cl)c(Cl)c1 | -3.6%
6 | CCOc1ccc(-c2nnc3n2N=C(c2ccc(OC)cc2)CS3)cc1 | -5%
7 | O=C(CSc1nc2ccccc2s1)Nc1ncccn1 | -2%
8 | Cc1ccc(C)c(Cn2c(=O)n(CCCC(=O)NCc3ccco3)c(=O)c3ccccc32)c1 | 56.3% (active)
9 | Cc1cc(OCCOCCN(C)CCO)cc(C)c1Cl | 16.8%
10 | Cc1cc(C(=O)Nc2sc3c(c2C#N)CCC3)no1 | 36.4%
11 | COc1ccc(NC(=O)CC2C(=O)N(c3ccc(OC)cc3)C(=O)N2CCN2CCN(C)CC2)cc1 (stereo unspecified) | -7.8%
12 | CCc1c(C)nc2ncnn2c1NCCc1ccc(OC)c(OC)c1 | -12.5%
13 | CCc1ccc(OCC(=O)NCc2ccco2)c(Br)c1 | -5.8%
14 | Cc1cc(C(=O)OCC(=O)NC(=O)NC(C)(C)C)c(C)o1 | -3.4%
15 | Cn1c(-c2cc(Br)ccc2O)n[nH]c1=S | 0.6%
16 | COc1ccccc1C1C2CCCCC2(O)CCN1CC(=O)Nc1ccccc1 (stereo unspecified) | -7.4%
17 | O=C(COC(=O)CCC1CCCC1)Nc1ccc(Cl)cn1 | -7.1%
18 | Cc1ccc(C)c(S(=O)(=O)C(C#N)c2nc3ccccc3nc2N2CC(C)OC(C)C2)c1 (stereo unspecified) | 59.3% (active)
19 | CCCCn1c(SCc2ncc(-c3ccccc3)o2)nc2cc(S(N)(=O)=O)ccc21 | 53.1% (active)

Row | Compound | cytotoxicity
20 | COC(=O)c1sc(Nc2ccccc2)nc1C | 0.2%
21 | Cc1noc(C)c1CSc1nc2ccccc2nc1NS(=O)(=O)c1ccc(Cl)cc1 | 64.6% (active)
22 | CCOC(=O)CC(=O)CSc1nc(N)c(C#N)c(-c2ccc(Cl)cc2)c1C#N | 68.4% (active)
23 | CCOC(=O)Cc1csc(NC(=O)CSc2nnc(-c3ccc(C)cc3)o2)n1 | -11.9%
24 | Cc1cc(S(=O)(=O)N2CCC(NC(=O)C34CC5CC(CC(C5)C3)C4)CC2)ccc1-n1cnnn1 | -5.5%
25 | c1ccc(-c2cc(-c3nn4c(-c5ccco5)nnc4s3)c3ccccc3n2)cc1 | 51.3% (active)
26 | C/C=C/c1ccc(OC)c(OC(C)=O)c1 | 1.5%
27 | COc1ccccc1CN(CC(=O)NCc1ccco1)C(=O)CNS(=O)(=O)c1ccccc1 | 1.2%
28 | Clc1ccccc1-c1nnc2sc(-c3ccncc3)nn12 | 3.4%
29 | CCOc1cc(C)c(Cl)cc1S(=O)(=O)n1cnc2ccccc21 | 7.1%
30 | CCn1c(-c2ccco2)nc2ccccc21 | 5.1%
31 | Cc1ccc(Nc2nc(N3CCOCC3)c3ccccc3n2)cc1 | 28.7%
32 | COc1ccc(OC)c(C2CC(=O)c3c([nH]c(C(=O)OCC4CCCO4)c3C)C2)c1 (stereo unspecified) | 7.8%
33 | Cc1ccc2c(c1)NC(=O)C(CC(=O)NCCN(CC(C)C)CC(C)C)O2 (stereo unspecified) | 15.6%
34 | O=C(CSc1nnc(-c2ccco2)c(-c2ccco2)n1)Nc1ccccc1 | 1.2%
35 | CCCCC(=O)Nc1ccc(C(=O)NCc2ccncc2)cc1 | -7.4%
36 | Cc1ccccc1Cn1c(=O)n(CCCC(=O)NCc2ccco2)c(=O)c2ccccc21 | -20.6%
37 | CCOC(=O)c1nnn(-c2nonc2N)c1CSc1ccccn1 | -3.2%
38 | N=c1c(C(=O)NCc2ccc(F)cc2)cc2c(=O)n3ccccc3nc2n1Cc1ccco1 | -3.9%

Row | Compound | cytotoxicity
39 | Cc1ccc(Cn2c(-n3nc(C)cc3C)nc3c2c(=O)[nH]c(=O)n3C)cc1 | 5%
40 | COC(=O)c1c(NC(=O)CSc2nc3c(c(=O)n(C)c(=O)n3C)n2C(C)C)sc(C)c1C | -14%
41 | O=C(O)c1cccc(Cn2cc(Br)cn2)c1 | -3.7%
42 | O=C(Nc1ccccc1-c1nc2ccccc2o1)c1ccc2c(c1)OCCO2 | 79% (active)
43 | c1ccc(Cn2ncc3c(NCc4ccco4)ncnc32)cc1 | 8.3%
44 | CC(=O)Nc1cccc(OCC(O)Cn2cnc3ccccc32)c1 (stereo unspecified) | 3.6%
45 | O=C(Nc1ccc(O)cc1)c1ccc(C(=O)c2ccccc2)o1 | -1.3%
46 | S=c1[nH]c2ncccc2o1 | 21.2%
47 | COc1ccc(-c2nc3c(c(=O)n(C)c(=O)n3C)n2CC2CC(c3ccccc3)=NO2)cc1OC (stereo unspecified) | 53.3% (active)
48 | Cc1ccc2[nH]c(=O)c(CN(CCc3ccccc3)C(c3nnnn3Cc3ccco3)C(C)C)cc2c1 (stereo unspecified) | 60.2% (active)
49 | FC(F)(F)c1ccc(N2CCN(c3ncnc4c3nnn4Cc3ccccc3)CC2)nc1 | 55.5% (active)
50 | COc1cc2cc(C)c(SCC(=O)N3CCOCC3)nc2cc1OC | -9.8%
51 | COc1ccccc1-c1nnc(SCC(=O)Nc2c(Cl)cccc2Cl)o1 | -1%
52 | Cc1occc1-c1nnc(SCC(=O)N2CCCc3ccccc32)n1Cc1ccco1 | -3.2%
53 | CCOC(=O)c1cc(-c2ccco2)nc2c1c(C)nn2-c1ccccc1 | -7.1%
54 | COc1ccc(OC)c(NC(=O)c2cc(-c3ccc(C)cc3O)n[nH]2)c1 | -0.5%
55 | O=C(O)CSCCC(=O)Nc1ccc(F)cc1 | -3.7%
56 | COc1ccc(-n2nnnc2SCC(=O)NCCc2ccc(OC)c(OC)c2)cc1 | -3.9%

Reference: PubChem BioAssay AID431 (Sanford-Burnham Center for Chemical Genomics, 2006)
